Test in all cases: yeast three-hybrid, YBZ-1, SC-Leu-His + 0.5 mM 3-AT, 4 days
Holding throughout (conditions): tags: N-Gal4 AD-HA kept; label: inside an RPR1-promoter hybrid RNA with tandem MS2 sites; ssRNA

One experiment deals with PUM1 PUF domain R3-MYH (Homo sapiens, UniProt Q14671 828-1176, C935M;R936Y;Q939H). The method, boiled down: (§1)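 Pumilio-1 PUF domain libraries, randomized at the three base-contacting residues of each repeat, were co-expressed with matching RNA elements from a centromeric plasmid in strain YBZ-1, which carries a LexA–MS2 coat fusion and a HIS3 reporter. Transformants grew for four days on SC-Leu (input) or on SC-Leu-His + 0.5 mM 3-AT (selection), and the repeat regions were PCR-amplified and Illumina-sequenced. The interaction score is the log change in variant frequency from input to selection. That logarithm is base 2, with a pseudocount of 1 where a variant was absent.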

The next experiment has as its target PUM1 PUF domain R8-VWR (Homo sapiens, UniProt Q14671 828-1176, N1122V;Y1123W;Q1126R). A digest of the protocol: as §1
The next experiment addresses PUM1 PUF domain R3-VWP (Homo sapiens, UniProt Q14671 828-1176, C935V;R936W;Q939P). The method, boiled down: as §1
The next experiment addresses PUM1 PUF domain R2-NRW (Homo sapiens, UniProt Q14671 828-1176, Y900R;Q903W). The method, boiled down: as §1
The target in another experiment is T1, PUM1 PUF domain R6-RFA (Homo sapiens, UniProt Q14671 828-1176, N1043R;Y1044F;Q1047A).
T1 sequence: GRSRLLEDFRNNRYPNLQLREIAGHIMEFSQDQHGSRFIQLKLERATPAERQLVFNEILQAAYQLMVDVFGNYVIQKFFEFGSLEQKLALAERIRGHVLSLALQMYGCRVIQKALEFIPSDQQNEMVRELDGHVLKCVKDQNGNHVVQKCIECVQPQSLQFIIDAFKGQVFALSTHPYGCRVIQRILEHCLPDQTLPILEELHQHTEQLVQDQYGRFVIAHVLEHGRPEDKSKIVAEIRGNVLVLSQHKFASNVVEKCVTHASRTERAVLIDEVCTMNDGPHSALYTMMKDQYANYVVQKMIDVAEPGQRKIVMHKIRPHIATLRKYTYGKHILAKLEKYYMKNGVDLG
A digest of the protocol:
as §1

The target in a further experiment is PUM1 PUF domain R4-DWV (Homo sapiens, UniProt Q14671 828-1176, N971D;H972W;Q975V). A digest of the protocol:
as §1

Another experiment concerns the target PUM1 PUF domain R8-IFM (Homo sapiens, UniProt Q14671 828-1176, N1122I;Y1123F;Q1126M). A digest of the protocol:
as §1

A further experiment deals with PUM1 PUF domain R5-FHC (Homo sapiens, UniProt Q14671 828-1176, C1007F;R1008H;Q1011C). A digest of the protocol: as §1
Another experiment addresses PUM1 PUF domain R7-KFW (Homo sapiens, UniProt Q14671 828-1176, S1079K;N1080F;E1083W). The method, boiled down:
as §1

The target of another experiment is PUM1 PUF domain R1-KSV (Homo sapiens, UniProt Q14671 828-1176, S863K;R864S;Q867V). The method, boiled down:
as §1

Here are results for ten sequences from publication PMC8384837, “Expanding the binding specificity for RNA recognition by a PUF domain”.

With “GGCUAGAACUAGUGGAUCCCCCGGCGCCCGGCGGCUCGAGCCCGGGUAAGUGUAAAUAGUCUGCAUGCCGCCGGGCGCCAUGCCUGCAGGUCGACUCUAGAAAACAUG”, the binding signal with PUM1 PUF domain R3-MYH was 3.93 log2 enrichment (interaction score); with PUM1 PUF domain R8-VWR, 4.37 log2 enrichment (interaction score); with PUM1 PUF domain R3-VWP, 7.08 log2 enrichment (interaction score); with PUM1 PUF domain R2-NRW, 6.69 log2 enrichment (interaction score); in the experiment with PUM1 PUF domain R6-RFA, 4.04 log2 enrichment (interaction score).
On to “GGCUAGAACUAGUGGAUCCCCCGGCGCCCGGCGGCUCGAGCCCGGGUAAGUGUAUAUAGUCUGCAUGCCGCCGGGCGCCAUGCCUGCAGGUCGACUCUAGAAAACAUG”, for which, in the experiment with PUM1 PUF domain R4-DWV, the binding signal was 6.48 log2 enrichment (interaction score).
Turning to “GGCUAGAACUAGUGGAUCCCCCGGCGCCCGGCGGCUCGAGCCCGGGUAAGCGUAAAUAGUCUGCAUGCCGCCGGGCGCCAUGCCUGCAGGUCGACUCUAGAAAACAUG”, the binding signal was 2.25 log2 enrichment (interaction score) in the experiment with PUM1 PUF domain R8-IFM and 4.44 log2 enrichment (interaction score) with PUM1 PUF domain R8-VWR.
For “GGCUAGAACUAGUGGAUCCCCCGGCGCCCGGCGGCUCGAGCCCGGGUAAGUGUAAUUAGUCUGCAUGCCGCCGGGCGCCAUGCCUGCAGGUCGACUCUAGAAAACAUG”, the binding signal with PUM1 PUF domain R3-VWP was 3.12 log2 enrichment (interaction score).
Take “GGCUAGAACUAGUGGAUCCCCCGGCGCCCGGCGGCUCGAGCCCGGGUAAGUGUGAAUAGUCUGCAUGCCGCCGGGCGCCAUGCCUGCAGGUCGACUCUAGAAAACAUG”: the binding signal with PUM1 PUF domain R5-FHC was 3.55 log2 enrichment (interaction score).
For “GGCUAGAACUAGUGGAUCCCCCGGCGCCCGGCGGCUCGAGCCCGGGUAAGUGUUAAUAGUCUGCAUGCCGCCGGGCGCCAUGCCUGCAGGUCGACUCUAGAAAACAUG”, the binding signal with PUM1 PUF domain R5-FHC is 4.26 log2 enrichment (interaction score).
For “GGCUAGAACUAGUGGAUCCCCCGGCGCCCGGCGGCUCGAGCCCGGGUAAGUCUAAAUAGUCUGCAUGCCGCCGGGCGCCAUGCCUGCAGGUCGACUCUAGAAAACAUG”, the binding signal in the experiment with PUM1 PUF domain R7-KFW is 3.75 log2 enrichment (interaction score).
Turning to “GGCUAGAACUAGUGGAUCCCCCGGCGCCCGGCGGCUCGAGCCCGGGUAAGUGAAAAUAGUCUGCAUGCCGCCGGGCGCCAUGCCUGCAGGUCGACUCUAGAAAACAUG”, in the experiment with PUM1 PUF domain R6-RFA, the binding signal was 1.03 log2 enrichment (interaction score).
As for “GGCUAGAACUAGUGGAUCCCCCGGCGCCCGGCGGCUCGAGCCCGGGUAAGUGUAAAUUGUCUGCAUGCCGCCGGGCGCCAUGCCUGCAGGUCGACUCUAGAAAACAUG”, the binding signal with PUM1 PUF domain R1-KSV was 2.75 log2 enrichment (interaction score).
Still for that read-out and setting: the value for “GGCUAGAACUAGUGGAUCCCCCGGCGCCCGGCGGCUCGAGCCCGGGUAAGUGUAAAUGGUCUGCAUGCCGCCGGGCGCCAUGCCUGCAGGUCGACUCUAGAAAACAUG” was 1.55 log2 enrichment (interaction score).
